HPGD inh: blocks human HPGD enzyme activity. P15428. purified HPGD, NADH fluorescence kinetic, PGE2 substrate. Potency, µM, hits mostly inhibitors. 150,000 compounds, 4.3% hits. AID 894
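20 nM HPGD preincubated 15 min at room temperature with compound in 50 mM Tris-HCl pH 8, 0.01% Tween 20. Started with 1 mM NAD+ and 30 uM prostaglandin E2; NADH fluorescence (360/450 nm) read 5 times over 30-s intervals, last minus first.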
ALDH1A1 inh: ALDH1A1 (human) enzyme inhibition; P00352; Purified ALDH1A1, NADH fluorescence, propionaldehyde substrate; Potency, µM (doses to about 75.3 µM), hits mostly inhibitors; AID 1030; 220,000 compounds, 7.3% hits
Target sequence (P00352 whole entry, looked up): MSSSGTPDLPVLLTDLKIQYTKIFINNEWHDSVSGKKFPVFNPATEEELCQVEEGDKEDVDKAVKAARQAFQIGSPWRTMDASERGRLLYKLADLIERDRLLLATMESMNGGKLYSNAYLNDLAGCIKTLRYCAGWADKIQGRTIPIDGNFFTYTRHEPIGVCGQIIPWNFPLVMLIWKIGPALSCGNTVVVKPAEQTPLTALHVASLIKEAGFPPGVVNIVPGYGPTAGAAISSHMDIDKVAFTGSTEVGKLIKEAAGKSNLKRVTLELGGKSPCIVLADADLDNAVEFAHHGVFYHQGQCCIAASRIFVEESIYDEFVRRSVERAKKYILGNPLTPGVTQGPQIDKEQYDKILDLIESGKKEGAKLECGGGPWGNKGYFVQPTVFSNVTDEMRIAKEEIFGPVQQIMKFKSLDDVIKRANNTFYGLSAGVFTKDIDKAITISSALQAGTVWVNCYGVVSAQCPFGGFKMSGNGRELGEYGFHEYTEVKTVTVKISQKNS
PNC assembly inh: blocks assembly of the perinucleolar compartment; PC3M PTB-GFP, PNC prevalence imaging, 16 h; stronger effect = lower value; activity change (PNC), negative = inhibition, % at 10 µM; 140,000 compounds, 3.1% hits;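 active means readout at or below -70, meaning at least 70% loss of cells showing the perinucleolar compartment, a nuclear body marking cancer cells; inconclusive means readout between -30 and a set limit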
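Read-out is percentage of cells bearing a perinucleolar compartment, from automated 20x imaging of fixed, Hoechst-stained PC3M PTB-GFP cells. Cells were seeded 4 h, then exposed 16 h to compound (23 nl of library stock) in duplicate plates.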
A number is an active result; n = inactive; u = inconclusive; x = no result given; [ ] = remark or other dose. Rows were chosen to be rich in hits. Some 11% of all compounds tested hit in one or more screens of this group. Unless noted, the call rests on the fitted dose curve; in most records, active means well fitted inhibition curve with a large enough effect (not every such curve was filed as active); inconclusive means small, poorly fitted or top-dose-only effect, or another doubt; inactive means no such curve, though single readings can be large or run the other way.

SMILES	HPGD inh	ALDH1A1 inh	PNC assembly inh
COc1ccc(NC(=O)c2cc(-c3ccccc3)oc2C)cc1	22µM	u	u
Cn1c(SCc2cc(=O)n3cc(Br)ccc3n2)nnc1C1COc2ccccc2O1 (configuration not stated)	u	u	n
Cc1ccc2ccc(C(Nc3ccccn3)c3ccccc3)c(O)c2n1 (configuration not stated)	n	n	-81.6
CCOC(=O)c1c(Nc2ccccc2N)cc(C)nc1C	n	n	-107
CCCCN(C(=O)CCC(=O)O)C1CC(=O)N(c2ccc(OCCC)cc2)C1=O (configuration not stated)	n	n	n
CC(C)C(=O)Nc1ccc(C(=O)Nc2ccc(Br)cc2F)cc1	x	n	x
O=C(c1noc2c1CCc1ccccc1-2)N1CCc2ccccc2C1	15.8µM	u	n
COC(=O)c1c(C)nc2nonc2c1N	x	n	x
Cc1ccc(NC(=O)c2cc(-c3cccc(O)c3)on2)cc1C	n	n	u
COc1ccc(N(CC(=O)NCc2ccc(Cl)cc2)S(=O)(=O)c2ccccc2[N+](=O)[O-])c(OC)c1	x	n	x
CC(C)Cn1c(CN(C)Cc2ccccc2)nc2c1c(=O)n(C)c(=O)n2C	n	n	u
COc1ccc2c(c1)C(=O)[C@H](OC(=O)Nc1cc(OC)c(OC)c(OC)c1)[C@@H](c1ccc(OC)c(Br)c1)O2	n	n	x
FC(F)(F)c1cc(CN2CC3(CCNCC3)C2)cc(C(F)(F)F)c1	n	n	x
CC1=C(C#N)C(c2ccoc2)C(C(=O)OCc2ccccc2)=C(N)S1 (configuration not stated)	n	28µM	n
Cc1cccc(NC(=S)NCCO)c1C	n	n	n
COc1ccc(/C=C2\SC(=N)N(c3nccs3)C2=O)cc1OC	u	n	n
COCCSc1ccccc1C(=O)Nc1cc(C)ccn1	n	n	u
N#C/C(=C/c1ccc(Br)o1)C(N)=O	n	n	-87.1
COc1ccc(CC(NC(C)=O)C(=O)NC2CCN(c3nnnn3-c3ccccc3)CC2)cc1OC (configuration not stated)	x	10µM	x
CCn1ccnc1CN(C)C(=O)CCc1nnc(CCCc2ccccc2)o1	x	n	x
O=C(O)c1cccc(NC(=O)c2ccc3c(c2)C(=O)N(CC2CCCO2)C3=O)c1 (configuration not stated)	n	u	u
Cc1ccc(C(=O)Nc2ccc(C(=O)O)cc2)cc1S(=O)(=O)NCc1ccccc1	x	n	x
COc1cc(C(=O)Nc2ccc3c(c2)C(=O)c2ccccc2C3=O)cc(OC)c1OC	n	n	n
O=C(COC(=O)CCS(=O)(=O)c1ccc(Cl)cc1)NCCc1ccccc1	n	n	n
C[C@@]12CC(=O)C3=C(CCCC3=O)N1CCc1ccccc12	n	n	x
SMILES	HPGD inh	ALDH1A1 inh	PNC assembly inh
COc1cc(/C=C(\NC(C)=O)C(=O)NC(C)(C)C)ccc1OC(C)=O	n	n	n
CN(Cc1cc(Br)cc(Br)c1N)C1CCCCC1	n	n	x
CCCc1cc2c(=O)n(NC(=O)c3nn(C)cc3[N+](=O)[O-])c(C)nc2s1	n	n	n
Cc1cc(NCCc2ccc(Cl)cc2)n2ncnc2n1	x	n	x
O=C(Nc1nccs1)C1CCN(S(=O)(=O)c2c(Cl)cccc2Cl)CC1	n	n	n
COc1cc(OC)cc(C(=O)Nc2c(C)nn(-c3ccccc3)c2C)c1	x	n	x
Cc1ccc(NC(=S)N(CCCN2CCC(C)CC2)Cc2ccco2)cc1C	x	n	x
COc1ccc(NC2=C(Cl)C(=O)N(CCc3ccccc3)C2=O)cc1	n	n	u
CC(C)Sc1nnc(Cn2c(=O)sc3ccccc32)n1-c1ccccc1	n	n	n
CC(C)(C)c1ccc(-c2nnc3sc(-c4ccncc4)nn23)cc1	u	13µM	n
CCCCN1CCCC[C@H]1C(=O)Nc1c(C)cccc1C	n	n	x
O=C(CSc1nnc(-c2ccccn2)n1Cc1ccco1)c1ccc(Cl)cc1	u	20µM	n
CCOC(=O)C1=NN(c2ccccc2C)C2=NC(C)=C(C(=O)OC)C(c3cccc(OC)c3)N12 (configuration not stated)	n	n	u
CCOc1ccc(C=Nc2cccc3ncccc23)cc1	x	17.8µM	x
N#Cc1c(NC(=O)CSc2nnnn2C2CCCC2)sc2c1CCCC2	n	3.5µM	n
CC(=O)c1ccc(NC(=O)C2C3C=CC(C3=C(c3ccccc3)c3ccccc3)C2C(=O)O)cc1 (configuration not stated)	x	n	x
